# An excerpt weighted towards active compounds, which were near 3.9% of everything screened.
# D1 antag – human D1 dopamine receptor antagonism | 3.2% of 360,000 active | activity change, negative = inhibition, % at 10 µM | HEK293 TREx D1 cells, calcium flux, dopamine EC80; stronger effect = lower value | P21728; in the data active means activity change below about -30%; further: on the % scale 0 is the no-effect control and ±100 the full control effect
# Target sequence (P21728 whole entry, looked up): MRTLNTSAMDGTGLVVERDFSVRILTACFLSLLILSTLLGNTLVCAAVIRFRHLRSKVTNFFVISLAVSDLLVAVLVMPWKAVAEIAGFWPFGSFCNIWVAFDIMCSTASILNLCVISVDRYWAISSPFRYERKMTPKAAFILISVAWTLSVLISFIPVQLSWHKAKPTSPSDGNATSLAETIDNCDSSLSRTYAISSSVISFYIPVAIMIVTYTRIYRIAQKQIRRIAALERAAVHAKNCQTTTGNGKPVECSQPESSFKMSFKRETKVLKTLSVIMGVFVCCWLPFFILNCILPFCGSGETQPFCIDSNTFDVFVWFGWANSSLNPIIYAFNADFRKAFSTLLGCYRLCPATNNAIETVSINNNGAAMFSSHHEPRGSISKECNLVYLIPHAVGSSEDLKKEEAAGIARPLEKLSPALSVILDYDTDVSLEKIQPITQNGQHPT
#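 Antagonism measured as reduced calcium response to an EC80 dopamine addition following 180 s compound pre-read; cells were inducible HEK293 Trex D1 plated overnight at 30 C, read kinetically at 1 cycle/sec.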
# USP2a inh – USP2a (human) protease inhibition. USP2 core, Ub-CHOP2 coupled fluorogenic reporter, 485/531. AID 463254. Potency, µM (doses to about 38.3 µM), inactives show at the highest dose activity change, negative = inhibition, hits mostly inhibitors. O75604. 0.01% of 330,000 active;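 further: potency means the concentration at half of the fitted maximal effect; plate controls were DMSO wells for no effect and full inhibition by NEM control for full effect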
#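 Deubiquitinase activity read as fluorescence (485/531 nm) after Ub-CHOP2 cleavage activates the enterokinase reporter on its substrate; USP2 core 10nM, Ub-CHOP2 and substrate 25nM each, 30min compound preincubation then 60min RT; data normalized to NEM, curves fitted.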
# D1 ag – human D1 receptor agonism; activation, % at 2 µM; HEK293 T-REx D1 cells, calcium flux, agonist mode; 1% of 360,000 active; AID 504660; P21728; in the data active means activation above about 30%; further: 0% is about no effect
#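 Agonism was scored from calcium flux recorded over 180 s (1 read/s) after pintool compound addition, following a 10-cycle baseline. Cells were inducible force-coupled HEK293 TREx D1, plated overnight at 30 C and loaded with no-wash calcium dye.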
# D1 potentiator – enhances dopamine response at the human D1 receptor; P21728; potentiation, % at 10 µM; 0.036% of 360,000 active; HEK293 TREx D1 cells, calcium flux, dopamine EC20 potentiation; AID 504651; in the data active means potentiation above about 30%; further: 0% is about no effect
# GALK inh – blocks human galactokinase activity. Potency, µM (doses to about 57.5 µM), for the others: at the top dose activity change, negative = inhibition, actives largely listed as inhibitors. Purified GALK, Kinase-Glo residual ATP luminescence. P51570. 0.007% of 270,000 active; further: potency means the concentration at half of the fitted maximal effect; on the % scale 0 is the no-effect control and ±100 the full control effect
#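 The enzyme phosphorylates galactose (100 uM) using ATP (35 uM); inhibition is detected as higher residual ATP, quantified by bioluminescence after 1 h reaction at room temperature, pH 8.0.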
# Eya2 phos inh – blocks the phosphatase activity of human Eya2. O00167. recombinant Eya2, OMFP fluorescence dephosphorylation (OMFP is methylfluorescein phosphate). Potency, µM (top dose mostly 76.9 µM), for inactives: top-dose activity, negative = inhibition, most hits filed as inhibitors. 0.006% of 330,000 active. AID 488837; further: potency means the concentration at half of the fitted maximal effect; on the % scale 0 is the no-effect control and ±100 the full control effect
#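 Eya2 (0.2 uM) preincubated 10 min at ambient with compound, then OMFP substrate added at 50 uM; 10 min reaction in 50 mM HEPES pH 7.5, 50 mM NaCl, 5 uM MgCl2, 0.05% BSA, 1 mM DTT. Fluorescence read at Ex 485/Em 525 nm.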
# * marks the source's active call; other numbers are inactive results; ? = inconclusive; . = not tested or not shown. Unless noted, the call rests on the fitted dose curve; in most records, active means well fitted inhibition curve with a large enough effect; inconclusive means small, poorly fitted or top-dose-only effect, or effect the other way; inactive means flat fitted curve, though single readings scatter.
SMILES,D1 antag,USP2a inh,D1 ag,D1 potentiator,GALK inh,Eya2 phos inh
CCN1CCN(c2c(S(=O)(=O)c3ccc(OC)cc3)cnc3cc(OC)c(OC)cc23)CC1,-40.3*,.,0.2,-8.7,.,.
CC(=O)NC(c1cc(Cl)c2cccnc2c1O)C1CC1 (stereo not drawn),-54.9*,-2.9%,4.5,3.6,.,4.0%
COc1ccc2c(c1)CC1c3c(cc4c(c3-2)OCO4)CC[N+]1(C)[O-] (stereo not drawn),13.5,5.0%,8.9,-3.0,1.3%,-3.1%
O=C(Nc1ccc(NC(=O)c2cccs2)cc1)c1ccccc1,-5.6,-1.3%,3.8,-1.9,0.9%,1.2%
Fc1ccc(CNC(=S)Nc2ccc(Cl)cc2Cl)cc1,-37.8*,1.3%,24.1,-11.9,-0.8%,2.7%
Cc1cc([N+](=O)[O-])cc(C)c1OCC(=O)N/N=C/c1ccc(OC(=O)c2ccccc2)cc1,-4.2,-11.2%,5.3,3.8,0.0%,-14.9%
CCOc1ccc(CN2C(=O)c3ccccc3Sc3ccc(C(=O)NC4CCC(C)CC4)cc32)cc1 (stereo not drawn),4.3,.,5.6,1.3,.,.
CCOC(=O)C1CCCN(S(=O)(=O)Cc2ccccc2Cl)C1 (stereo not drawn),-30.8*,0.2%,2.1,-7.8,7.9%,-9.8%
O=C(Nc1cccc(C(F)(F)F)c1)c1ccc(F)c(S(=O)(=O)N2CCc3ccccc3C2)c1,-14.8,.,-0.3,1.9,.,.
COc1cc(/C=C2\SC(=O)N(CC(=O)Nc3ccccc3F)C2=O)cc(Cl)c1O,18.8,2.2%,130.5*,-4.8,-4.9%,28.2%
CCOC(=O)C1CCC(CN(Cc2cccc(Br)c2)S(=O)(=O)c2ccc(C)cc2)CC1 (stereo not drawn),21.6,.,32.3*,-0.3,.,.
C=CCC(C(=O)NC(C)c1ccccc1)C(=O)NC(C)c1ccccc1 (stereo not drawn),-17.9,-5.8%,32.4*,6.7,4.8%,-5.4%
COc1ccc(C)cc1NC(=O)NC(C)c1ccncc1 (stereo not drawn),-32.3*,1.0%,2.4,-15.1,8.8%,-6.0%
CCc1ccc2nc(SCC(=O)N(CC)CC)c(C#N)cc2c1,-45.6*,-3.1%,1.0,-8.2,3.7%,12.7%
Cc1ccc(NC(=O)CS(=O)CC(=O)N(c2ccccc2F)C(C)C(=O)NC2CCCC2)cc1 (stereo not drawn),15.7,3.0%,2.0,-10.8,0.3%,-8.9%
O=C(N/C(=C/c1cccnc1)C(=O)N1CCOCC1)c1ccccc1,-0.9,4.2%,2.0,-7.2,3.4%,0.8%
CCCOc1ccc(NC(=O)CC2C(=O)N(c3ccc(OC)cc3)C(=O)N2CCc2ccncc2)cc1 (stereo not drawn),-42.4*,.,1.4,-1.9,.,.
CC(=O)Nc1ccc(S(=O)(=O)Oc2ccc(N3C(=O)C4CCCCC4C3=O)cc2)cc1 (stereo not drawn),-51.9*,-8.0%,37.6*,-9.3,-0.9%,?
CCOc1ccc(N(Cc2ccccc2)C(=O)c2nc(SC)ncc2Cl)cc1,1.2,.,5.1,-2.5,.,.
CCCCCc1c2c(cc(O)c1C(=O)O)OC(=O)c1c(cc(OC)cc1C(=O)CCCC)O2,-31.2*,1.1%,11.0,-1.0,-8.9%,-16.3%
COc1ccc2c(c1OC)C[N+]1([O-])CCc3cc4c(cc3C1C2)OCO4 (stereo not drawn),-38.2*,0.0%,2.7,-2.2,-2.2%,4.4%
COc1ccc(OC)c(NC(=O)c2cn(CC(C)C)c(=O)c3cc(OC)c(OC)cc23)c1,-27.0,.,-1.2,0.3,.,.
CCOC(=O)c1c(C)[nH]c(C)c1C(=O)COC(=O)c1cc(OC)c(OC)cc1OC,-31.7*,-0.8%,2.5,-8.2,13.5%,-23.8%
CC(=O)Nc1ccc(S(=O)(=O)Oc2cccc(N3C(=O)C4CC=CCC4C3=O)c2)cc1 (stereo not drawn),-15.2,-0.1%,12.6,-0.1,-1.1%,2.9%
CCCN(Cc1ccccc1)C(=S)Nc1cccc(C(F)(F)F)c1,-31.6*,0.8%,3.9,5.8,-0.3%,-14.3%
SMILES,D1 antag,USP2a inh,D1 ag,D1 potentiator,GALK inh,Eya2 phos inh
Cc1ccc(C)c(S(=O)(=O)N2CCN(C(=O)/C=C/c3ccco3)CC2)c1,-3.3,22.4µM*,9.8,-3.9,.,-12.9%
N#CC1(NC(=O)COC(=O)/C=C/c2ccc3ccccc3n2)CCCCC1,-50.4*,1.5%,5.0,-12.7,4.9%,-10.2%
CNc1nc(-c2ccccc2)[n+](-c2ccc(C)cc2)s1,-1.8,5.8%,11.6,3.3,-0.1%,9.2%
COc1cccc2sc(Nc3nnc(-c4cccs4)o3)nc12,-45.7*,1.0%,2.3,-4.2,0.1%,1.0%
COc1ccc(Cl)cc1NC(=O)CSc1nnc(C)n2c1cc1occc12,4.0,.,3.8,2.7,.,.
Fc1ccc(CNC(=S)NCc2cccc(Cl)c2)cc1,-32.6*,3.0%,-0.9,-3.5,-7.1%,1.0%
O=C(CN1CCN(c2ccccc2O)CC1)Nc1ccccc1C(=O)NCCc1ccccc1,-41.0*,-2.0%,-0.2,4.8,.,10.0%
CCC(NC(=O)COC(=O)C1CC2CCCC(C1)C2=O)c1ccc(Br)cc1 (stereo not drawn),-56.2*,1.2%,4.8,-5.9,.,-11.2%
O=C(Cn1c(-c2cccs2)cc2cc(F)ccc21)N1CCN(c2ccccc2)CC1,5.7,.,1.5,-1.0,.,.
O=C(c1ccc(Cl)cc1)[C@@H]1[C@@H]2C(=O)N(c3ccc(Cl)cc3)C(=O)[C@@H]2C2c3ccccc3C=NN21 (stereo partly drawn),-35.0*,4.2%,27.9,1.3,1.7%,10.7%
CNC(=O)COc1ccc(Nc2nnc(-c3ccc(C)c(S(=O)(=O)NC(C)(C)C)c3)c3ccccc23)cc1,-31.5*,.,-1.6,-1.9,.,.
Cc1cccc(C)c1NC(=O)CN1C(=O)c2ccccc2Sc2ncccc21,3.1,.,2.2,-2.6,.,.
CCN(c1ccccc1)S(=O)(=O)c1ccc(C(=O)Nc2nnc(-c3ccco3)o2)cc1,-6.9,-16.6%,5.6,-3.4,-3.0%,3.7%
O=C(O)c1ccc(N/N=C/c2ccc(-c3cccc(Cl)c3)o2)cc1,-2.8,-6.5%,0.9,16.4,.,-5.1%
CCN(C(=O)Cn1ncc2c1-c1cc(C)ccc1OC2)c1cc(Cl)ccc1OC,49.6,.,-1.3,11.1,.,.
CC(C)C(=O)NCC(c1ccc2c(c1)OCO2)N1CCN(c2ccccc2)CC1 (stereo not drawn),0.4,.,0.5,0.1,.,.
O=C(N=C1SCC(=O)N1c1ccccc1Cl)c1ccco1,-32.5*,-9.1%,7.1,-12.9,6.2%,11.8%

# Source: PubChem BioAssay (National Center for Advancing Translational Sciences (NCATS))
